Measured values: PubChem BioAssay (NCATS)
“And” between values parts separate entries of the source, which are not always exact repeats. Equal entries are not always repeated. The source made the active and inactive calls. The call rests on the fitted dose curve; in most records, active means well fitted activation curve with a large enough effect; inconclusive means small, poorly fitted or top-dose-only effect; inactive means no such curve, though single readings can be large or run the other way.

target: Cytochrome P450 3A4 (Homo sapiens) (UniProt P08684); assay: qHTS Assay for Activators of Cytochrome P450 3A4 (AID 885); conditions: recombinant CYP3A4, Luciferin-PPXE luminescence, 60 min; series mostly up to 57.1 µM; activity change, positive = activation: at the top concentration; further: nearly all actives have a fitted effect of over 65% in size
Sequence (P08684 whole entry, looked up): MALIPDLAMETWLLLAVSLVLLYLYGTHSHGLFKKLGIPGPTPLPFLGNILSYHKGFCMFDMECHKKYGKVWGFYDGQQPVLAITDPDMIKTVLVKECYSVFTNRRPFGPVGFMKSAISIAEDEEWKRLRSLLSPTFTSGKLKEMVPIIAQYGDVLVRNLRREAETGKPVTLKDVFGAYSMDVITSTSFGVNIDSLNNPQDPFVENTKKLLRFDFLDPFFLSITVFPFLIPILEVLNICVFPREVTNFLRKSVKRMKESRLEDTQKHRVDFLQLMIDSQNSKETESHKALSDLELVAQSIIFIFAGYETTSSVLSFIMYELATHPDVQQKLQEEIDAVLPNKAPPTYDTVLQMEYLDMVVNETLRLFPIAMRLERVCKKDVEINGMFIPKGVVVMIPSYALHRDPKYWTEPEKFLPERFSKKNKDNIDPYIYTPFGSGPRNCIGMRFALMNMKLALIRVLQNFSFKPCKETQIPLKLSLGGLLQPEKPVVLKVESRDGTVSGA
Outline: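 20nM CYP3A4 + 25uM Luciferin-PPXE (=KM), 200mM KPO4; cpd 10 min RT; NADPH regen, 60 min RT; stop w/ detection buffer, 20 min; luminescence. Normalized to 57 uM ketoconazole.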

Activity change, positive = activation, inactive:
O=C1[C@H]2[C@H]3[C@H](O)[C@H](O)C/C(=N/OC[C@@H](O)COCc4ccco4)[C@H]3CC[C@@H]2C(=O)N1c1cccc(Oc2ccccc2)c1 -40.2% [at 11.4 µM], O=C(N/N=C1/C[C@@H](O)[C@@H](O)[C@@H]2[C@H]3C(=O)N(c4ccc(F)cc4F)C(=O)[C@@H]3CC[C@H]12)OCc1ccccc1 -37% [at 11.4 µM], C#CCCCO/N=C1/[C@H]2O[C@@H]2[C@@H](O)[C@H]2[C@H]1CCn1c(=O)n([C@@H](CC)c3ccccc3)c(=O)n12 -55.5% [at 11.4 µM], CC(=O)OC[C@@H]1O[C@H](CCO/N=C(\C)CCN2CCCc3nc(C)c(C)cc32)C=C[C@@H]1OC(C)=O -42.6% [at 11.4 µM], CO[C@H]1COC(=O)[C@H](Cc2ccccc2)NC(=O)C/C=C\[C@@H](C)[C@H](OC)COC(=O)C/C=C\[C@@H]1C -59.6% [at 11.4 µM], Cc1ccc2oc(=O)c3c4cc(O)c(O)c(C)c4oc3c2c1 -37.5%, COC(=O)CN=C1OC(=O)N2C(=O)C3=C4C(C[C@H]5C(=O)N(c6ccccc6)C(=O)[C@H]5[C@H]4[C@@]12Cc1ccccc1)[C@H]1C(=O)N(c2ccccc2)C(=O)[C@H]1[C@H]3C (some centres undefined) -56.9%, CO[C@H]1COC(=O)C/C=C\[C@H](C)[C@H](OC)COC(=O)[C@@H](C)COC(=O)C/C=C\[C@@H]1C -30.8% [at 11.4 µM] and -38.4% [at 11.4 µM], COC(=O)[C@@H]1C[C@@]2(O)[C@H](O)[C@H](O)[C@H](O)C[C@H]2N1Cc1ccc(-c2ccccc2)cc1 -55.8%, CO[C@H]1COC(=O)C/C=C\[C@@H](C)COC(=O)[C@@H](CCSC)NC(=O)C/C=C\[C@@H]1C -36.9% [at 11.4 µM] and -35.4% [at 11.4 µM], COC(=O)C/C=C\[C@@H](C)[C@@H](/C=N\OC[C@@H](C)[C@H](OCc1ccccc1)C(C)C)OC -33% [at 11.4 µM], c1ccc(-c2ccc(CN3C[C@@H]4C(c5ccccc5)C5(c6cccnc6)CC4(C5)[C@H]3c3ccccc3)cc2)cc1 (some centres undefined) -59%, CC(C)Cn1c(N)c(C(=O)COC(=O)c2cc(C(F)(F)F)nc3c(C(F)(F)F)cccc23)c(=O)n(C)c1=O -41.9%, COC(=O)[C@@]1(C)C=C[C@@H](Cc2ccccc2)N1C(=O)c1ccccc1 -35%
